CIT2 TOR yeast: alters CIT2-GFP fluorescence in TOR pathway yeast screen; S. cerevisiae CIT2-GFP strain, flow cytometry, 3 h; 100 means same as DMSO wells; GFP response vs DMSO, % at 10 µM; 320,000 compounds, 0.065% hits;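 active = GFP response relative to DMSO above a set limit, near the screen mean plus 3 SD, cut at about 150% in these data; inconclusive = Fewer than 70 cells measured for a yeast strain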;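 also: ratio of well median GFP fluorescence to mean of DMSO wells on the plate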
AGP1-GFP MLPCN: modulators of TOR pathway AGP1-GFP in S. cerevisiae. S. cerevisiae AGP1-GFP multiplex flow cytometry, 3 h; GFP as percent of DMSO wells. GFP response vs DMSO, % at 10 µM. 320,000 compounds, 0.02% hits. AID 2066;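 active = GFP response relative to DMSO above a set limit, near screen average plus 3 SD, cut at about 150% in these data; inconclusive = fewer than 70 cells counted for the yeast strain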;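 also: median GFP channel fluorescence of the gated AGP1 strain per well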
RPL19A-GFP yeast: yeast TOR pathway RPL19A-GFP modulation. 330,000 compounds, 0.3% hits. percent response vs DMSO, % at 10 µM. S. cerevisiae RPL19A-GFP strain, flow cytometry, 3 h; active compounds read low;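 active = percent response vs DMSO below 50%; inconclusive = fewer than 70 events counted for the yeast strain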;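 also: median channel GFP fluorescence of the barcoded RPL19A-GFP strain; lower means less RPL19A-GFP as with rapamycin TOR inhibition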
LAP4 TOR yeast: alters LAP4-GFP fluorescence in TOR pathway yeast screen | GFP response vs DMSO, % at 10 µM | 320,000 compounds, 0.34% hits | S. cerevisiae LAP4-GFP multiplex, flow cytometry GFP, 3 h; median GFP as percent of DMSO wells;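 active = GFP response vs DMSO above a set limit, about the screen mean plus 3 SD, cut at about 150% in these data; inconclusive = under 70 cell events counted for the yeast strain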
MEP2 TOR yeast: alters MEP2-GFP fluorescence in TOR pathway yeast screen. S. cerevisiae MEP2-GFP strain, flow cytometry GFP, 3 h; 100% = DMSO control level. GFP response vs DMSO, % at 10 µM. 330,000 compounds, 0.51% hits. AID 2016;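 active = GFP response versus DMSO above a set limit, roughly screen mean plus 3 SD, cut at about 180% in these data; inconclusive = fewer than 70 cells counted for a yeast strain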;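 also: median GFP fluorescence of the barcode-gated MEP2-GFP cells per well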
Each line names hits and unclear results; the compound was inactive in the other large screens; [ ] = remark or other dose. An excerpt weighted towards active compounds, which were near 0.93% of everything screened.

Cc1c(C)c2ccc(OCC(=O)NCCCn3ccnc3)cc2oc1=O	RPL19A-GFP yeast 48
CC(C)OCCCn1c(-c2ccco2)nc2nc3ccccc3nc21	none
Cc1ccnc(NC(=O)Nc2ccc(F)cc2)c1	CIT2 TOR yeast inconclusive, MEP2 TOR yeast 175[may fluoresce violet]
O=[N+]([O-])c1ccc(N(CC(O)CN2CCCCC2)S(=O)(=O)c2ccccc2)cc1 (stereo unspecified)	CIT2 TOR yeast inconclusive, MEP2 TOR yeast 521[may fluoresce violet]
CC(=O)NC(c1ccc(C)cc1)c1cc(Cl)c2cccnc2c1O (stereo unspecified)	none
Cc1cc(C)nc(/N=c2/ssnc2Cl)c1	LAP4 TOR yeast 188
CO/N=C(/C(=O)N[C@@H]1C(=O)N2C(C(=O)O)=CCS[C@H]12)c1cnc(N)s1	none
Cc1[nH]c(C)c(S(=O)(=O)NCc2ccc(F)cc2)c1C(=O)N1CCCC1	CIT2 TOR yeast inconclusive, AGP1-GFP MLPCN inconclusive, RPL19A-GFP yeast 47[may fluoresce violet], MEP2 TOR yeast 438[may fluoresce violet]
Cc1ccc(-c2c(=O)n(O)c3ccccc3[n+]2[O-])cc1	none
COc1cc(/C=C2\C(=O)N(CCC#N)N=C2C)ccc1OCC(=O)Nc1ccccc1	none
CSc1nnnn1-c1ccc(Cl)cc1	none
Cc1cccc(NC(=O)Nc2cc(C)on2)c1	CIT2 TOR yeast inconclusive, AGP1-GFP MLPCN inconclusive, RPL19A-GFP yeast 14[may fluoresce violet], LAP4 TOR yeast inconclusive, MEP2 TOR yeast 242[may fluoresce violet]
CCCCS(=O)(=O)/C=C\C1C2C=CC(C2)C1S(=O)(=O)CCCC (stereo unspecified)	none (no result: AGP1-GFP MLPCN)
COc1ccccc1C1c2ccc3ccccc3c2Oc2ncn(CCCO)c(=N)c21 (stereo unspecified)	CIT2 TOR yeast inconclusive, AGP1-GFP MLPCN inconclusive, RPL19A-GFP yeast 24[may fluoresce violet], MEP2 TOR yeast 352[may fluoresce violet]
COC(=O)c1sc(-c2ccc(Cl)cc2)cc1NC(=O)COCC(=O)O	none
Cc1ccc2nc(NC(=O)c3ccco3)sc2c1	none
Cc1ncc2c(n1)-c1cc(F)ccc1SC2	MEP2 TOR yeast 178
CC(C)(Oc1ccc(Cl)cc1)C(=O)NCc1ccc(S(N)(=O)=O)cc1	CIT2 TOR yeast inconclusive, MEP2 TOR yeast 244[may fluoresce violet]
O=C(C1CCN(S(=O)(=O)c2cnc[nH]2)CC1)N1CCc2ccccc2C1	RPL19A-GFP yeast 47[may fluoresce violet], MEP2 TOR yeast 454[may fluoresce violet] (no result: CIT2 TOR yeast)
CCS(=O)(=O)C1=NN2C(=N)/C(=C\c3ccc(OS(=O)(=O)c4ccccc4)c(OC)c3)C(=O)N=C2S1	none
Cc1ccc(-c2ccc(CCC(=O)O)o2)cc1	LAP4 TOR yeast 158
Cc1cc(OCc2ccc(C(=O)NN=C3CCCC3)cc2)ccc1Cl	LAP4 TOR yeast 174
COC(=O)c1ccc(C2Nc3cccc4cccc(c34)N2)cc1	LAP4 TOR yeast 152
COc1c(OC)c2[nH]c(=O)cc3c4ccccc4n(c1=O)c23	CIT2 TOR yeast inconclusive, AGP1-GFP MLPCN inconclusive, RPL19A-GFP yeast 18[may fluoresce violet], MEP2 TOR yeast 365[may fluoresce violet]
CCN(CC)Cc1c(O)ccc2c(C)c(CC(=O)OC)c(=O)oc12	MEP2 TOR yeast 205
CN1CCc2c(sc3c2C(=O)NC(c2cccs2)N3)C1 (stereo unspecified)	none
O=C(Nc1ccc(Cl)c(Cl)c1)N(CCCN1CCOCC1)Cc1cccnc1	CIT2 TOR yeast inconclusive, RPL19A-GFP yeast 50[may fluoresce violet], MEP2 TOR yeast 180[may fluoresce violet]
Cc1ccc2nc(NC(=S)NC(=O)c3ccco3)sc2c1	CIT2 TOR yeast inconclusive, AGP1-GFP MLPCN inconclusive, RPL19A-GFP yeast 40[may fluoresce violet]
Cc1ccc(S(=O)(=O)N(CC(=O)Nc2ccccc2C(=O)O)c2ccccc2C)cc1	none
COc1ccc(Cl)cc1NC(=O)CN(C)S(=O)(=O)c1cccs1	CIT2 TOR yeast inconclusive, AGP1-GFP MLPCN inconclusive, RPL19A-GFP yeast 32[may fluoresce violet], MEP2 TOR yeast 201[may fluoresce violet]
Cc1ccc(NC(=S)c2nc3ccccc3[nH]2)cc1	LAP4 TOR yeast 170
COc1ccc(-c2nn(-c3ccccc3)cc2CO)cc1	none
Cn1c(CBr)c(C(=O)c2ccc([N+](=O)[O-])cc2)c(=O)n(C)c1=O	CIT2 TOR yeast inconclusive, AGP1-GFP MLPCN inconclusive, MEP2 TOR yeast 444[may fluoresce violet]
Cc1cccc(C2c3[nH]c4ccccc4c3CCN2C(=O)c2nn(C)c(=O)c3ccccc23)n1 (stereo unspecified)	none
O=C(Cn1cc(/C=N/NC(=O)c2cccc3ccccc23)c2ccccc21)Nc1ccc(F)cc1	none
COc1cccc(-c2ncc3ccccc3c2COC(=O)c2ccc(Br)cc2)c1	none
CN1CCN(C(c2ccccn2)c2cc(Cl)c3cccnc3c2O)CC1 (stereo unspecified)	none
Cc1cccc(N(CC(=O)NC2CCCC2)C(=O)CCC(=O)Nc2ccccn2)c1	CIT2 TOR yeast inconclusive, AGP1-GFP MLPCN inconclusive, MEP2 TOR yeast 280[may fluoresce violet]
C/C(=N\Nc1cccc([N+](=O)[O-])c1)c1cc2ccccc2o1	none
Cc1cc(C)cc(N(C(=O)CCC(=O)Nc2ccccn2)C(C(=O)NC(C)C)c2ccc(O)cc2)c1 (stereo unspecified)	CIT2 TOR yeast inconclusive, RPL19A-GFP yeast 42[may fluoresce violet], MEP2 TOR yeast 301[may fluoresce violet]
C=CCn1cc(C(C)=O)c(=O)[nH]c1=O	none
O=C(CSc1nnc(-c2ccc(Cl)cc2)o1)NNC(=O)c1ccncc1	none
COc1ccc(NC(=O)c2cc(Cl)ccc2NC(=O)c2ccco2)c(OC)c1	CIT2 TOR yeast inconclusive, AGP1-GFP MLPCN inconclusive, RPL19A-GFP yeast 40[may fluoresce violet], MEP2 TOR yeast 213[may fluoresce violet]
CC(OC(=O)CSc1ccc([N+](=O)[O-])cc1)C(=O)NCc1ccccc1 (stereo unspecified)	LAP4 TOR yeast 201
COc1cc2nc(/C=C/c3cc(OC)c(OC)c(OC)c3)sc2cc1SC	CIT2 TOR yeast inconclusive, AGP1-GFP MLPCN inconclusive, RPL19A-GFP yeast 18[may fluoresce violet], MEP2 TOR yeast 228[may fluoresce violet]
O=C1c2ccccc2-c2onc3ccc(Oc4ccccc4)c1c23	LAP4 TOR yeast 234
NC(=S)NNC(=O)c1ccccc1Cl	none
O=C(COC(=O)/C=C/c1cccc(F)c1)NC1CCCC1	none
CCOC(=O)C(C(=O)OCC)c1cc(Br)c2noc3c2c1C(=O)c1ccccc1-3	none
CC(C)c1nnc(-c2ccc(Cl)cc2)c(N(C)C)n1	MEP2 TOR yeast 220 (no result: AGP1-GFP MLPCN)
O=C(c1ccccc1)c1ccc2nc(-c3ccco3)c(-c3ccco3)nc2c1	CIT2 TOR yeast inconclusive, MEP2 TOR yeast 184[may fluoresce violet]
C=CCN1CC(=O)N2C(C)c3[nH]c4ccccc4c3C[C@H]2C1=O (stereo partly specified)	CIT2 TOR yeast inconclusive, AGP1-GFP MLPCN inconclusive, MEP2 TOR yeast 226[may fluoresce violet]
Cc1ccc(-c2nc3ccccc3c(C(=O)NCc3cccs3)c2C)cc1	none
Cc1ccc(C(=O)Nc2nnc(CC(=O)N/N=C/c3ccc(O)c(O)c3)s2)cc1	MEP2 TOR yeast 185
CCOc1ccccc1NC(=S)N1CCC(NC(=O)c2ccco2)CC1	none

Assay outcomes (PubChem)
